Data on one molecule can be found in the supplement of paper PMC8728848.

Common to all, as to test: glycan array binding signal (z-score within array); higher = stronger binding
Settings in all cases: glycan notation: IUPAC condensed, linker removed

One assay addresses Fuc(a1-2)Gal(b1-3)GlcNAc. The method in brief:
(§1)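 Arrays were curated from the Consortium for Functional Glycomics database, 3228 in total, and kept only where the protein sequence was available. Binding is expressed as a within-array Z-score. This score was averaged across arrays of the same protein sequence at different concentrations or buffers and across linkers, and negative values can be read as non-binding.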

Assay [1] has as its target Fuc(a1-2)[Gal(a1-4)]Gal(b1-4)GlcNAc. The method in brief:
as §1

Assay [2] deals with Fuc(a1-2)[GalNAc(a1-3)]Gal(b1-4)Glc. The method in brief: as §1
Assay [3] deals with Fuc(a1-2)[GalNAc(a1-3)]Gal(b1-4)GlcNAc. Put shortly:
as §1

Assay [4] deals with Fuc(a1-2)[GalNAc(b1-3)]Gal. Put shortly: as §1
In a further assay the target is Gal(a1-2)Gal. Put shortly:
as §1

The next assay addresses Gal(a1-3)Gal(b1-4)Glc. The method in brief: as §1
In assay [5] the target is Gal(a1-3)Gal(b1-4)[Fuc(a1-3)]GlcNAc. Put shortly: as §1
In assay [6] the target is Gal(a1-3)[Gal(a1-4)]Gal(b1-4)GlcNAc. Put shortly: as §1
A further assay has as its target Gal(a1-4)GlcNAc. Put shortly:
as §1

A further assay deals with Gal(a1-6)Glc. Put shortly:
as §1

The next assay deals with Gal(b1-3)Gal. Put shortly:
as §1

Assay [7] has as its target Gal(b1-4)GlcNAc(b1-6)Gal(b1-4)GlcNAc(b1-6)GalNAc. Put shortly: as §1
Another assay concerns the target Glc(a1-4)Glc. Put shortly: as §1
The next assay deals with GlcA(b1-3)Gal. Put shortly: as §1
In assay [8] the target is GlcNAc(a1-3)Gal(b1-4)GlcNAc. The method in brief:
as §1

The target in assay [9] is Man(a1-2)Man(a1-2)Man(a1-6)[Man(a1-3)]Man. Put shortly:
as §1

The target of a further assay is Man(a1-2)Man(a1-3)Man. Put shortly: as §1
Assay [10] concerns the target Man(a1-2)Man(a1-3)[Man(a1-2)Man(a1-6)]Man(a1-6)[Man(a1-2)Man(a1-2)Man(a1-3)]Man(b1-4)GlcNAc(b1-4)GlcNAc. Put shortly: as §1
In assay [11] the target is Man(a1-2)Man(a1-6)[Man(a1-3)]Man(a1-6)[Man(a1-2)Man(a1-2)Man(a1-3)]Man(b1-4)GlcNAc(b1-4)GlcNAc. The method in brief:
as §1

Assay [12] addresses Neu5Ac(a2-3)Gal(b1-3)[Neu5Ac(a2-6)]GalNAc. The method in brief:
as §1

The next assay addresses Neu5Gc(a2-3)Gal(b1-4)Glc. The method in brief: as §1

The full list was thinned out, with the strongest signals kept by preference.

B1: PA-IL (Pseudomonas aeruginosa) (protein)
chain: AWKGEVLANNEAGQVTSIIYNPGDVITIVAAGWASYGPTQKWGPQGDREHPDQGLICHDAFCGALVMKIGNSGTIPVNTGLFRWVAPNNVQGAITLIYNDVPGTYGNNSGSFSVNIGKDQS
Take B1: the “glycan array binding signal (z-score)” value with Fuc(a1-2)Gal(b1-3)GlcNAc was -0.365; in assay [1], 3.69; in assay [2], 0.183; in [3], 0.174; in assay [4], -0.363; in the assay with Gal(a1-2)Gal, 4.77. The “glycan array binding signal (z-score)” value with Gal(a1-3)Gal(b1-4)Glc was 3.73; in assay [5] it was 4.11; in assay [6], 3.92; in the assay with Gal(a1-4)GlcNAc, 3.15; with Gal(a1-6)Glc, 1.53; with Gal(b1-3)Gal, -0.271. The “glycan array binding signal (z-score)” value in assay [7] is 0.234; in the assay with Glc(a1-4)Glc, -0.365; with GlcA(b1-3)Gal it was -0.365; in assay [8] it was -0.365; in assay [9] it was -0.365; in the assay with Man(a1-2)Man(a1-3)Man it was -0.365. In addition, the “glycan array binding signal (z-score)” value in assay [10] was -0.357; in assay [11] it was -0.364; in assay [12], -0.365; with Neu5Gc(a2-3)Gal(b1-4)Glc it was -0.364.
